Consider eight molecules from PubChem BioAssay (NCI).

Holding throughout (assay): NCI-60 one-dose screen, 48 h (100 = growth as untreated, 0 = no growth, -100 = all killed)
What all share (details): 10 µM unless noted

In assay [1] the test system is SK-MEL-2 melanoma.
The subject of assay [2] is EKVX NSCLC.
Assay [3] concerns SN12C renal.
The subject of assay [4] is UO-31 renal.
The subject of assay [5] is TK-10 renal.
Assay [6] concerns ACHN renal.
The subject of assay [7] is CAKI-1 renal.
For assay [8], the system named is A498 renal.
Assay [9] relates to CCRF-CEM leukemia.
The test system of assay [10] is MOLT-4 leukemia.
For assay [11], the system named is RPMI-8226 leukemia.
Assay [12] relates to OVCAR-8 ovarian.
Assay [13] concerns OVCAR-5 ovarian.
The subject of assay [14] is OVCAR-4 ovarian.
Assay [15] relates to SK-OV-3 ovarian.
Assay [16] deals with OVCAR-3 ovarian.
The subject of assay [17] is HS 578T breast.
The subject of assay [18] is NCI/ADR-RES ovarian.
Assay [19] has as its system IGROV1 ovarian.

About 83,000 compounds went through this panel and 20% of them were active in at least one assay; those are over-represented in the sample as a whole.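 Assay: single dose, 48 h. Readout: percent growth (0 = no net growth; negative = cell death). Active: <10.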 Unmarked numbers belong to inactive results. The source made the active and inactive calls.

`Cc1nc2ccccc2c(/C=C/c2ccc(Cl)cc2)c1C(=O)/C=C/c1ccc(Cl)cc1`: the growth in [1] was -13.6% (active); in assay [2], -11.9% (active); in assay [3], -61.6% (active); in assay [4], -86.2% (active); in assay [5], -6.59% (active); in assay [6], -90.3% (active). Besides, the growth in [7] is -33.8% (active); in [8], -75.5% (active); in assay [9] it was 7.4% (active); in assay [10], 5.06% (active); in [11], -17.4% (active); in [12], 5.4% (active). For the same molecule, the growth is -45.6% (active) in [13]; 0.984% (active) in assay [14]; 28.4% in assay [15]; -70.6% (active) in assay [16]; -4.76% (active) in assay [17]; -15.4% (active) in assay [18].
For `CCCCCCN(CCCCCC)CC(O)c1cccc2ccc(Cl)cc12` (stereo not drawn), the growth was 46.6% in assay [1]; 77.2% in assay [2]; 72.8% in assay [3]; 47.9% in assay [4]; 79.2% in [5]; 50.8% in [6]. Further, the growth in [7] is 25.3%; in assay [8], 67.3%; in [9] it was 67.6%; in assay [10], 37.8%; in [11], 31.2%; in assay [12] it was 93.8%. Besides, the growth in assay [13] was 69.3%; in [14], 70%; in assay [19], 40.8%; in [16] it was 63.2%; in [17] it was 61.2%; in assay [18] it was 66.9%.
Consider `Oc1ccccc1-c1nc2ccccn2c1NCCN1CCOCC1`, for which the growth in assay [1] was 106%; in [2] it was 102%; in [3], 97.1%; in assay [4], 89.9%; in assay [5] it was 94.8%; in assay [6], 95.3%. The growth was 86.9% in [7]; 89.5% in [8]; 94.3% in assay [9]; 97.5% in [10]; 93.2% in [11]; 100% in assay [12]. In addition, the growth was 91.6% in assay [13]; 92.2% in assay [14]; 76.5% in [15]; 103% in assay [19]; 97.3% in assay [16]; 89.5% in assay [17]. For the same molecule, the growth in assay [18] is 104%.
For `N#Cc1c(NC(=O)c2cccc(C(F)(F)F)c2)sc2c1CCC(=O)C2`, the growth was -0.134% (active) in [1]; 14.7% in assay [2]; 4.55% (active) in assay [3]; -100% (active) in assay [4]; -5.21% (active) in [5]; -93.8% (active) in assay [6]. Besides, the growth in assay [7] is -85.3% (active); in assay [8], 94.6%; in [9], 6.89% (active); in assay [10], 3.86% (active); in assay [11], -9.7% (active); in [12] it was 10.4%. The growth in assay [13] is 12.9%; in assay [14], -80.7% (active); in assay [15] it was 3.53% (active); in assay [19] it was -50.7% (active); in [16], -46.8% (active); in assay [17], 1.32% (active). Also, the growth in [18] is 7.01% (active).
For `C=C(C)[C@@H]1CC[C@]2(C(=O)NCC(=O)O)CC[C@]3(C)[C@H](CC[C@@H]4[C@@]5(C)Cc6c([nH]c7ccccc67)C(C)(C)[C@@H]5CC[C@]43C)[C@@H]12`, the growth is 92.4% in assay [1]; 84.7% in [2]; 72.2% in assay [3]; 55.4% in assay [4]; 103% in assay [5]; 87.4% in [6]. Moreover, the growth in assay [7] was 78.5%; in assay [8], 77.2%; in assay [9] it was 72.8%; in assay [10] it was 78.4%; in assay [11], 79.8%; in assay [12] it was 78.4%. The growth in assay [13] is 107%; in assay [14], 75.9%; in assay [15] it was 75.1%; in [19], 83.3%; in assay [16], 90.5%; in [17], 56.9%. The growth in assay [18] is 95.4%.
On to `C[C@H]1[C@H](C)CC[C@]2(C(=O)N3CCN(C)CC3)CC[C@]3(C)C(=CC[C@@H]4[C@@]5(C)C/C(=C/c6cccnc6)C(=O)C(C)(C)[C@@H]5CC[C@]43C)[C@H]12`, for which the growth in assay [1] is -82.6% (active); in [2], -81.5% (active); in assay [3], -95.3% (active); in [4] it was -92.5% (active); in [5], -97.4% (active); in assay [6], -94.4% (active). The growth is -42.5% (active) in [7]; -83.2% (active) in [8]; -51.7% (active) in [9]; -51.9% (active) in assay [10]; -59.3% (active) in [11]; -76.2% (active) in assay [12]. Besides, the growth in assay [13] was -77.8% (active); in assay [14], -24.9% (active); in [15] it was -89.5% (active); in assay [19], -69.2% (active); in assay [16], -93.2% (active); in assay [18], -75.1% (active).
`COC(=O)/C(=C\c1ccc(OC)cc1)C(=O)N1c2ccccc2Sc2ccccc21`: the growth was 35.5% in assay [1]; 59.3% in assay [2]; 71.1% in assay [3]; 52.6% in assay [4]; 92.9% in [5]; 58.3% in [6]. For the same molecule, the growth in assay [7] is 29.4%; in assay [8] it was 7.6% (active); in assay [9], 43.1%; in [10], 34.5%; in [11], 54.4%; in [12], 64.4%. For the same molecule, the growth in assay [13] is 75.1%; in assay [14] it was 89.3%; in assay [15], 91.7%; in assay [19], 43.6%; in assay [16], 24.5%; in assay [17] it was 56.1%. In addition, the growth in [18] is 16.4%.
For `Cc1ccc(/C(=N\N=C(N)N)c2ccccc2)cc1`, the growth in assay [1] was 71.3%; in [2], 34.3%; in [3] it was 26.9%; in assay [4], 24.8%; in [5] it was 42.2%; in [6], 20.4%. The growth is 41.2% in [7]; 20.1% in assay [8]; 14% in assay [9]; 13.3% in assay [10]; -7.92% (active) in [11]; 22.4% in assay [12]. The growth in [13] was 51.4%; in [14], 15.8%; in [15], 4.12% (active); in assay [16] it was -38.5% (active); in assay [17] it was 31.5%; in assay [18], 15.5%.
